Out of some 290,000 compounds screened, about 890 (0.31%) were called active. No stated cut-off is given here; in the data, active means inhibition mostly above about 52% (no sharp cut-off); inactive means mostly below about 76%. The full list was thinned out, with actives kept by preference.
Assay: inhibitors of HIV fusion peptide binding, primary screen, biochemical, uHTS, fluorescence dequenching (AID 1986)
Conditions: cell-free peptide binding, 30 min, stronger effect = higher value
[1] = measured here: repeat confirmation average inhibition, at 18.6 µM

Compound | inhibition (at 20 µM) | inhibition [1]
Cn1cc(/C=C2\SC(=S)N(NC(=O)c3ccccc3)C2=O)c2ccccc21 | 122% (inactive) | 17.7%
CCCCC[C@H](O)/C=C/[C@@H]1[C@@H](C/C=C\CCCC(=O)O)[C@@H](O)C[C@H]1O | -0.8% (inactive) | –
c1ccc(Oc2ncnc3sccc23)cc1 | -1.5% (inactive) | –
COc1ccccc1/C=C(/C(=O)NCCCn1ccnc1)c1ccccc1 | 0.9% (inactive) | –
O=C1C=C(O)c2cccc3cccc1c23 | 9% (inactive) | –
Cc1cc(/C=C(\C#N)c2nc3ccccc3[nH]2)c(C)n1C | 54% (active) | –
O=C(OCc1c(Cl)cccc1Cl)c1cccnc1 | -1.3% (inactive) | –
COc1ccc(CNC(=O)/C=C/c2ccc(S(=O)(=O)NCc3ccco3)cc2)cc1OC | 0.9% (inactive) | –
CCOC(=O)/C(C#N)=C\c1ccc(N2CCN(C/C=C/c3ccccc3)CC2)cc1 | 117% (active) | –
O=C1S/C(=C\C=C\c2ccco2)C(=O)N1c1ccc(O)cc1 | 78.1% (active) | –
Cc1ccc(C)c2[nH]c(=O)c(CN(Cc3nnnn3C3CCCCC3)CC3CCCO3)cc12 (centres undefined) | -0.9% (inactive) | –
COc1ccccc1OCCCCOc1ccccc1C(C)=O | 0.9% (inactive) | –
Cc1[nH]n(-c2ccccc2)c(=O)c1/C=C1/C=c2ccccc2=N1 | -2.5% (inactive) | –
Cc1cc(C)c2nc(-c3ccccn3)cc(C(=O)Nc3ccc(S(=O)(=O)Nc4cc(C)on4)cc3)c2c1 | 59% (inactive) | 21.6%
COC(=O)c1sc2ccccc2c1NC(=O)c1ccc(S(=O)(=O)N2CC(C)CC(C)C2)cc1 (centres undefined) | -1.5% (inactive) | –
CN1/C(=C\C=C2/SC(=S)N(CC(=O)O)C2=O)C(C)(C)c2ccccc21 | 148% (inactive) | –
CC(=O)c1ccc(-n2nnnc2SCC(=O)Nc2sc(C)c(C)c2C#N)cc1 | 6.6% (inactive) | –
C/C=C\C=C/C(=O)Nc1cccc(C2=NOC3(C2)C[C@H](C(N)=O)N(C(=O)c2ccc(OC)cc2)C3)c1 (some centres undefined) | 5.2% (inactive) | –
O=C(O)c1cc(-c2ccco2)nn1-c1ccc(Cl)cc1 | 72.4% (inactive) | 4.8%
C/C(O)=C/c1nc2ccccc2[nH]c1=O | 0.1% (inactive) | –
CC(C)(C)c1ccc(/C=C2\Oc3c(ccc(O)c3CN3CCN(CCO)CC3)C2=O)cc1 | 17.8% (inactive) | –
O=C(CC1Nc2cccc3cccc(c23)NC1=O)Nc1ccccc1 (centres undefined) | 57.7% (active) | –
CC(=O)CC(c1ccc([N+](=O)[O-])cc1)c1c(O)c2ccccc2oc1=O (centres undefined) | 3.8% (inactive) | –
O=C(Nc1cccc(-c2nc3cc(Cl)ccc3o2)c1)C1CCCO1 (centres undefined) | 1% (inactive) | –
CCCCNC(=O)Oc1c(Br)cc2sc(=O)oc2c1Br | 54.3% (active) | –

Compound | inhibition (at 20 µM) | inhibition [1]
O=C(O)C(Cc1ccccc1)N1C(=O)/C(=C/c2cccnc2)SC1=S (centres undefined) | 1.1% (inactive) | –
COC(=O)c1cccc(NC(=O)/C=C/c2ccc([N+](=O)[O-])cc2)c1 | 0.8% (inactive) | –
Cc1ccccc1CSc1n[nH]c(NS(=O)(=O)c2ccccc2)n1 | -0.6% (inactive) | –
CCSC1=NSC2=NC(=O)/C(=C\c3coc4ccccc4c3=O)C(=N)N12 | 89.7% (active) | –
CCOC(=O)CC1C(=O)NCCN1c1nc2ccc(C)cn2c(=O)c1/C=C1\SC(=S)N(C(C)CC)C1=O (centres undefined) | 148% (inactive) | –
CC1=CSC2=NC(=O)/C(=C\c3cccn3-c3ccc([N+](=O)[O-])cc3)C(=N)N12 | 0.3% (inactive) | –
O=c1/c(=C\c2cccn2-c2ccccc2)sc2nc3ccccc3n12 | 3.1% (inactive) | –
C=Cn1cc[n+](CC(=O)c2ccc(OC)cc2)c1 | -0.9% (inactive) | –
CCC(C)NC(=O)CN1C(=O)NC2NC(=O)NC21 (centres undefined) | 0.8% (inactive) | –
O=C(/C=C/c1ccc([N+](=O)[O-])cc1)Nc1cccc(C(=O)Nc2ccccc2C(=O)O)c1 | 54.1% (active) | –
Cc1ccn2c(Nc3ccc4c(c3)OCO4)c(-c3ccccn3)nc2c1 | 114% (active) | –
CCNc1ccc(Br)cc(C(=O)/C=C/c2ccc(Cl)cc2Cl)c1=O | 63.3% (inactive) | 13.7%
N#C/C(=C\c1ccc(-c2ccc(S(=O)(=O)N3CCOCC3)cc2)o1)C(=O)NC1CC1 | 5.1% (inactive) | –
COC(=O)c1cc(=O)c2cccc(OC)c2[nH]1 | -2.4% (inactive) | –
COc1cc(/C=C2/C(=N)N3C(=NC2=O)SN=C3S(=O)(=O)C(C)C)ccc1OS(=O)(=O)c1ccccc1 | 71.6% (active) | –
Cc1cc(C)n(C(=O)c2ccc(Cl)c(F)c2F)n1 | -0.2% (inactive) | –
CCc1ccc(N=C2NC(=O)/C(=C/c3ccc(OCC(=O)O)c(OC)c3)S2)cc1 | 55.1% (inactive) | 26.6%
CCOc1ccc(N(C)C(=O)CCc2nnc3ccc(N4CCC5(CC4)OCCO5)nn23)cc1 | 0.1% (inactive) | –
CC(C)=Cc1oc2ccc([N+](=O)[O-])cc2c1N1CCOCC1 | 0.3% (inactive) | –
Cc1c(C(=O)Nc2ccccc2)cn2c(nc3ccccc32)c1C#N | 3.1% (inactive) | –
CCN(CC)C(=O)CC(c1ccc(F)cc1)c1ccc(OC)cc1 (centres undefined) | 2% (inactive) | –
O=C(O)CCN1C(=O)/C(=C/c2cn(-c3ccccc3)nc2-c2cccs2)SC1=S | 90% (active) | 142%
S=C(Nc1ccc(Oc2ccccc2)cc1)N1CCOCC1 | -0.2% (inactive) | –
CCOC(=O)c1cc(CC)sc1NC(=O)COc1ccc2c(C)cc(=O)oc2c1 | -0.1% (inactive) | –
CSC1=NSC2=NC(=O)/C(=C\c3coc4ccccc4c3=O)C(=N)N12 | 44.5% (inactive) | –

Compound | inhibition (at 20 µM) | inhibition [1]
N#C/C(=C\c1ccc(-c2ccccc2C(=O)O)o1)c1nc2ccccc2[nH]1 | 29.4% (inactive) | –
COc1cc2c(cc1NC(=S)NC(=O)/C=C/c1ccco1)oc1ccccc12 | 67.5% (active) | –
COc1ccc(C(=O)/C(C#N)=N/Nc2cccc([N+](=O)[O-])c2)cc1 | 20.6% (inactive) | –
COC(=O)c1cc2ccccc2c(-c2c(OC)c(C(=O)OC)cc3ccccc23)c1OC | -0.9% (inactive) | –
CN(C)c1ccc(/C=C2\SC(=O)N(CC(O)Cn3c4ccccc4c4ccccc43)C2=O)cc1 (centres undefined) | 120% (active) | –
COc1cc(/C=C2\C(=O)ON=C2c2ccccc2)cc(Cl)c1O | 45.2% (inactive) | –
O=C(c1nc2ccccn2c1CNCC1OCCc2ccccc21)N1CCOCC1 (centres undefined) | -0.8% (inactive) | –
COc1ccc(NC(=O)CSc2nnc(C)c3ccccc23)cc1 | 0.4% (inactive) | –
Cc1ccc(-c2c(C(=O)Nc3ccccc3C)c(C)[nH]c(=S)c2C#N)o1 | 33.1% (inactive) | –
C=CCN1C=CC(=C/C=C(/C#N)C(=O)OCC)C=C1 | -0.9% (inactive) | –
O=c1[nH]nc(SCc2ccccc2Cl)n1-c1ccc2c(c1)OCCO2 | -1.4% (inactive) | –
CC1=C(C(=O)NC2CCCc3c2cnn3-c2cccc(C)c2C)OCCO1 (centres undefined) | -0.2% (inactive) | –
O=C1NC(=Nc2ccccc2Cl)S/C1=C\c1cccc([N+](=O)[O-])c1 | 75.6% (inactive) | 29.4%
O=C(O)c1c2c(nc3ccccc13)/C(=C/c1ccc(O)cc1)CC2 | 77.1% (active) | –
O=C1/C(=C\c2ccc(Br)cc2)SC(=S)N1NS(=O)(=O)c1ccccc1 | 67.6% (inactive) | 0.2%
S=C(NCc1ccccn1)Nc1ccccc1Cl | 1.2% (inactive) | –
CC(C)NC(=O)c1ccc(CN2CCC(Cc3ccccc3)CC2)cc1 | -0.1% (inactive) | –
O=C(Nc1nnc(C2CC2)s1)C1CC(=O)N(c2ccc3c(c2)OCCO3)C1 (centres undefined) | 16.4% (inactive) | –
COCc1cc(C)n(CC(=O)Nc2c(C)cccc2C)c(=O)c1C#N | 0.1% (inactive) | –
COC(=O)c1cc(N2CCNCC2)nc2ccccc12 | 6.8% (inactive) | –
O=S(=O)(Nc1cccc(S(=O)(=O)N2CCCCCC2)c1)c1ccccc1 | -0.4% (inactive) | –
Cn1c(CCNC(=O)C(C)(C)C)nc2ccccc21 | 1.8% (inactive) | –
CN(C)C(=O)c1ccc(-c2cc(C(F)(F)F)nn2C)s1 | -1.2% (inactive) | –
Cc1ccccc1NC(=O)c1c(C)[nH]c(=S)c(C#N)c1-c1ccco1 | 66.5% (active) | –
CC(=O)N1CCC(=O)Nc2ccc([N+](=O)[O-])cc21 | -0.3% (inactive) | –

Compound | inhibition (at 20 µM) | inhibition [1]
CCOc1cc2c(cc1/C=C/c1noc(C)c1[N+](=O)[O-])OC(C)C2 (centres undefined) | 97.9% (active) | 62.4%
CC(=O)Oc1ccc2c(c1)O/C(=C\c1ccncc1)C2=O | 106% (active) | 53%
COc1cc(CNCc2ccccc2Cl)ccc1OCC(=O)NC1CCCCC1 | 0.7% (inactive) | –
CSc1ccc(S(=O)(=O)N2CCC(C(=O)NCC3CCCO3)CC2)cc1 (centres undefined) | -1.2% (inactive) | –
CN1CC2([N+](=O)[O-])CC=C(OCCO)C([N+](=O)[O-])(C1)C2 (centres undefined) | 0.4% (inactive) | –
Cc1cc(/C=C(/C#N)c2nc3ccccc3[nH]2)c(C)n1-c1cc(C(=O)O)cc(C(=O)O)c1 | 63.6% (inactive) | 40.2%
CCN(CC)c1ccc(/C=C(/C#N)C(=O)NCc2ccccc2)o1 | 128% (inactive) | –
N/C(CC(=O)NC1CCCCC1)=N\OCC(=O)Nc1ccc(Cl)c(Cl)c1 | 1.7% (inactive) | –
COc1cc(/C=C2\C(=N)N3N=C(S(C)(=O)=O)SC3=NC2=O)ccc1OS(=O)(=O)c1ccc(C)cc1 | 76.5% (active) | –
CS(=O)(=O)N(CC(=O)Nc1ccccc1C(=O)N1CCCC1)c1ccccc1Br | -0.2% (inactive) | –
COCC1CCN(C(=O)c2cc(COc3ccc(C)c(C)c3)on2)C1 (centres undefined) | 0.9% (inactive) | –
CC(C)OC(=O)c1c2c(n3ccccc13)C(=O)c1ccccc1C2=O | 103% (active) | –
CCCC(=O)n1nc(-c2ccccc2)nc1SC | 3.2% (inactive) | –
Cn1cc(/C=C2\SC(=S)N(NC(=O)c3ccccc3Cl)C2=O)c2ccccc21 | 66.4% (active) | 117%
Cc1cc(/C=C2/C(=N)N3C(=NC2=O)SN=C3S(C)(=O)=O)c(C)n1-c1ccc(F)cc1 | 75.8% (inactive) | 45.6%
CCCOc1cccc(C(=O)N/N=C/c2ccoc2)c1 | 0.4% (inactive) | –
CCCCCCc1cc2cc(-c3nnc(-c4ccccc4O)o3)c(=O)oc2cc1O | 65.1% (inactive) | 47.7%
Cc1ccsc1/C=C/C1=Cc2c(sc(NC(=O)CSc3n[nH]c(N)n3)c2C#N)C(C)(C)C1 | 2.6% (inactive) | –
CC(=O)NS(=O)(=O)c1ccc(N=c2ssc3c2-c2cc(C)c(C)cc2NC3(C)C)cc1 | 51.7% (inactive) | 11.3%
Cc1cccc(C(=O)N/C(=C/c2ccco2)C(=O)N2CCCCCC2)c1 | 0% (inactive) | –
CCOC(=O)C1=C(N)n2c(s/c(=C\c3cccs3)c2=O)=C(C(=O)OCC)C1c1cccs1 (centres undefined) | 3.8% (inactive) | –
N#CC1=C(N)SC(N)=C(C#N)C1c1ccc(C(F)(F)F)cc1 | 18.6% (inactive) | –
CC1CCN(S(=O)(=O)c2ccc(C(=O)OC(C)C(=O)NC3CCCCC3C)cc2)CC1 (centres undefined) | 20% (inactive) | –
CC(C)(C)C(=O)/C=c1\s/c(=C\c2ccc(-c3ccc([N+](=O)[O-])cc3)o2)c(=O)n1CC(=O)NC(N)=O | 76.8% (active) | –

— PubChem BioAssay AID1986 (Sanford-Burnham Center for Chemical Genomics, 2009)
